Screens from PubChem BioAssay.
Sampled rows, rich in hits. Any-hit rate of the full collection: about 12%.
JMJD2A Tudor inh – JMJD2A Tudor domain (human) inhibition | O75164 | AlphaScreen JMJD2A-Tudor / H3K4me3 peptide binding | Potency, µM (doses to about 114 µM), for inactives: at the top dose activity change, negative = inhibition, usual class: inhibitors | 390,000 compounds, 4.4% hits | AID 504339; further: on the % scale 0 is the no-effect control and ±100 the full control effect; nearly all actives have a fitted effect of over 50% in size
HP1b chromo inh – blocks HP1-beta chromodomain binding to methylated histone tails | 390,000 compounds, 0.56% hits | AID 540317 | Potency, µM (doses to about 114 µM), inactives show at the highest dose activity change, negative = inhibition, actives largely listed as inhibitors | P83916 | AlphaScreen HP1-beta / biotin-H3K9me3 peptide binding; further: nearly all actives have a fitted effect of over 70% in size
Target sequence (P83916 whole entry, looked up): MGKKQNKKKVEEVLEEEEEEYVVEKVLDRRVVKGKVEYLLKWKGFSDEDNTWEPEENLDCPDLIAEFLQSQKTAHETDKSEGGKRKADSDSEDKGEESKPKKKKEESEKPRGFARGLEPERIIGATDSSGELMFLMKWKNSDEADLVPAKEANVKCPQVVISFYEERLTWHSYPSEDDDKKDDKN
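Compound inhibition of the preformed complex between 50 nM HP1-beta and 50 nM biotinylated H3K9me3 peptide was read by AlphaScreen. Buffer was PBS pH 7.4 with 0.01% Tween-20. Incubations ran 30 min at room temperature, with 10 ug/mL donor/acceptor beads.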
Sfp inh – blocks B. subtilis Sfp PPTase activity | Q9F4F7 | Biochemical Sfp PPTase activity, qHTS | Potency, µM, inactives show largest response in the series, negative = inhibition, most hits filed as inhibitors | 310,000 compounds, 3.5% hits | AID 1490;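 further: the enzyme is Sfp with the accession as filed and its product quenches rhodamine fluorescence; 0% = enzyme reaction without inhibitor and -100% = no enzyme wells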
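Reaction rates are the 30-min fluorescence difference (ex 525, em 598 nm) in wells containing 15 nM Sfp, 5 uM rhodamine-CoA and 12.5 uM BHQ-2-YbbR at pH 7.6 with 10 mM MgCl2.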
G9a block – inhibitors of human histone lysine methyltransferase G9a. Q96KQ7. G9a H3K9 monomethylation, AlphaScreen, 2 h. Potency, µM (highest dose often 102 µM), for the others: at the top dose activity, negative = inhibition, usual class: inhibitors. 350,000 compounds, 8.8% hits. AID 504332; further: on the % scale 0 is the no-effect control and ±100 the full control effect; nearly all actives have a fitted effect of over 75% in size
Target sequence (Q96KQ7 913-1193 limits assumed): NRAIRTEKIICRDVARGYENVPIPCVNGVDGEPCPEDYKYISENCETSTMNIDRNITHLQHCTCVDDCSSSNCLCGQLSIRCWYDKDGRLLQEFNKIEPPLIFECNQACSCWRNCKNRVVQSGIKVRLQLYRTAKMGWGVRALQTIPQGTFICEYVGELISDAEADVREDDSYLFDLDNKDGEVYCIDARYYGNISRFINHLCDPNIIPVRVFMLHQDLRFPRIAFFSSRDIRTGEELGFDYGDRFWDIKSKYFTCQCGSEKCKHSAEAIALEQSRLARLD
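G9a (20 nM) preincubated 15 min RT with compounds, then 500 nM biotinylated H3K9 peptide and 20 uM SAM added; 2 h RT reaction. Monomethyl-H3K9 product detected by AlphaScreen with anti-H3K9me1 antibody, streptavidin donor and anti-rabbit IgG acceptor beads.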
BAZ2B inh – BAZ2B (human) inhibition; AlphaScreen BAZ2B-H3K14Ac peptide displacement; Potency, µM (highest dose often 114 µM), inactives show at the highest dose activity change, negative = inhibition, hits mostly inhibitors; 360,000 compounds, 4.4% hits; AID 504333; further: on the % scale 0 is the no-effect control and ±100 the full control effect; nearly all actives have a fitted effect of over 60% in size
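Protein-peptide AlphaScreen: BAZ2B 50 nM, b-H3K14Ac 50 nM, 1x PBS pH 7.4 + 0.01% Tween-20. Preincubation 30 min RT; cpd 30 min RT (top 110 uM); beads 20 min RT, light-protected.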
L3MBTL1 block – inhibitors of human L3MBTL1. Q9Y468. 230,000 compounds, 0.66% hits. Potency, µM (series often up to 57.1 µM), inactives show at the top dose activity, negative = inhibition, hits mostly inhibitors. AlphaScreen L3MBTL1–H3K9me1 peptide binding; further: on the % scale 0 is the no-effect control and ±100 the full control effect; nearly all actives have a fitted effect of over 60% in size
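First, the protein-peptide complex forms for 30 min at room temperature (L3MBTL1 50 nM, biotinylated H3K9me1 peptide 75 nM). Next, compounds are pin-transferred and incubated 30 min. Finally, AlphaScreen beads are added and read after 30 min.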
Active calls of the source: *; ? = inconclusive; · = no result given; ! = not active in a repeat; [ ] = dose if it differs, or a comment. The call rests on the fitted dose curve; in most records, active means well fitted curve in the direction sought with a large enough effect; inconclusive means small, poorly fitted or top-dose-only effect, or another doubt; inactive means no such curve, though single readings can be large; an effect the other way counts as inactive or inconclusive. Potency means the concentration at half of the fitted maximal effect.

SMILES	JMJD2A Tudor inh	HP1b chromo inh	Sfp inh	G9a block	BAZ2B inh	L3MBTL1 block
Nc1nc(Nc2ccccc2)nc2c1ncn2[C@@H]1O[C@@H](CO)[C@H](O)[C@H]1O	·	·	6%	·	·	·
COc1ccc(OC)c(CCNC(=O)c2cnn(-c3ccccc3)c2C2CCN(C(=O)OC(C)(C)C)CC2)c1	-36%	1%	·	-29%[59 µM]	-6%[57.1 µM]	·
CCOc1ccc(NC(=S)N(Cc2ccc(N(C)C)cc2)Cc2ccco2)cc1	16µM*	?	5%	40µM*	35µM*	?
c1coc(CN2CCN(C(c3cccs3)c3nnnn3C3CCCC3)CC2)c1 (stereo unspecified)	?	17%	12%	50µM*	?	7%
C=CCNC1=C2C[C@@H](C)C[C@H](OC)[C@H](O)[C@@H](C)/C=C(\C)[C@H](OC(N)=O)[C@@H](OC)/C=C/C=C(\C)C(=O)NC(=CC1=O)C2=O	·	·	30%	5%[12.7 µM]	·	·
CCOC(=O)CCN1C(=O)[C@H]2[C@H]3[C@H](O)[C@H](O)C/C(=N/OC/C=C(\C)CCC=C(C)C)[C@@H]3CC[C@@H]2C1=O	·	·	-11%	·	·	·
Cc1ccc(S(=O)(=O)n2nc(C)c(S(=O)(=O)N3CCCCC3)c2C)cc1	-6%	35%	22%	45µM*!	-31%	·
COC(=O)c1ccc(OCC(O)CNCC(c2ccc(OC)cc2)N(C)C)c(OC)c1 (stereo unspecified)	1.8µM*	-25%	-26%	?	50µM*	·
CN(C)C(=O)CSc1nnc([C@H](Cc2ccccc2)NC(=O)OC(C)(C)C)o1	-6%	-9%	-5%	40µM*	0%	0%
O=C(NCC1CCCO1)C(=O)N/N=C/c1ccc(OCc2ccccc2Cl)cc1 (stereo unspecified)	45µM*	3%	·	·	·	·
N#CCC(=O)Nc1ccc(C(=O)OCC(=O)c2ccc3c(c2)OCCO3)cc1	18µM*	-9%	-10%	53%	-8%	-13%
CCn1c(-c2nn(-c3ccc(C)cc3)ccc2=O)n[nH]c1=S	7.9µM*	30%	-27%	?	-38%	-6%[11.4 µM]
CC1CN(C(=O)CSc2nnc3c(Cl)cc(Cl)cn23)CC(C)O1 (stereo unspecified)	-2%	35%	12%	79µM*	-3%	·
Cc1ccc(Nc2nc(N)nc(CN3CCN(Cc4ccc5c(c4)OCO5)CC3)n2)c(C)c1	-33%[57.1 µM]	?	14%	3%	56µM*	-11%
CCCCN([C@H](CO)C(C)C)S(=O)(=O)c1ccccc1Br	-10%	60%	·	·	·	8%
Cc1cccc(-n2c(CNC(=O)c3cccc([N+](=O)[O-])c3C)n[nH]c2=S)c1	16µM*	17%	16%	11µM*	·	·
CCN1/C(=C/C=C/C=C/c2sc3ccccc3[n+]2CC)Sc2ccccc21	·	·	45µM*	28µM*	11µM*	?
COc1ccc(C(=O)c2c(C(F)(F)F)oc3c2C(=O)c2ccccc2C3=O)cc1	?	?	-1%	7.9µM*	7.9µM*	·
Cc1cccc(N2C(=O)C(Cl)=C(Nc3c(C)n(C)n(-c4ccccc4)c3=O)C2=O)c1C	-9%	22%	56µM*	8.9µM*	50µM*	·
COc1ccc(C2C(C#N)=C(N)Nc3nc4ccccc4n32)cc1 (stereo unspecified)	-11%	15%	27%	?	3%	0%
COc1ccc(Nc2cc(C(=O)NCc3ccccn3)c3ccccc3n2)c(OC)c1	·	·	2%	-34%	?	-22%
Cc1oc(-c2cccc(Cl)c2)nc1CSCC(=O)NCc1ccccc1Cl	-2%	49%	·	10%[59 µM]	-2%	·
Cc1ccc(CCNC(=O)C2CCN(Cc3nc(-c4ccccc4C)oc3C)CC2)cc1	-19%	15%	·	-49%[59 µM]	-17%	·
C[C@H](NC(=O)OCc1ccccc1)c1nnc([C@H](Cc2ccccc2)NC(=O)OC(C)(C)C)o1	-15%	29%	8%	22%[59 µM]	-4%	·
COc1ccc(CNC(=O)COC(=O)C2CC2C)cc1OC (stereo unspecified)	-8%	23%	·	14µM*	8%	2%
SMILES	JMJD2A Tudor inh	HP1b chromo inh	Sfp inh	G9a block	BAZ2B inh	L3MBTL1 block
CC(Cc1ccccc1)(NC(=O)CN)c1ccccc1 (stereo unspecified)	·	·	11%	18%[59 µM]	79µM*	·
N#Cc1c(N2C(=O)C3C4C=CC(C4)C3C2=O)sc2c1CCC2 (stereo unspecified)	-13%	29%	20%	-17%[12.7 µM]	8%	16%
Cc1cc(O)c(C(C)C)cc1N=C1CSC(=O)N1	-26%	1%	56µM*	?	-8%	-10%
O=c1c(N2CCc3ccccc3C2)csc2ccc(Cl)cc12	-19%	26%[57 µM]	·	-3%[59 µM]	0%	·
CSc1ccc(CCNC(=O)C(C)n2c(C)c3cnn(-c4ccccc4)c(=O)c3c2C)cc1 (stereo unspecified)	?	-10%	·	-26%[59 µM]	-34%	·
COCCSc1ccccc1C(=O)NCC1CCCO1 (stereo unspecified)	-20%	20%	?	6.3µM*	-2%	·
COc1ccc(C2C(C(C)=O)=C(C)Nc3ncnn32)cc1[N+](=O)[O-] (stereo unspecified)	89µM*	55%	0%	12%	-4%	·
CC(=O)N1C(=O)/C(=C2\SC(=S)N(NS(=O)(=O)c3ccc(C)cc3)C2=O)c2ccccc21	?	-9%	45µM*	·	?	-1%
COc1cccc2c1cc1c(=O)n(CC(=O)NC3CC3)nc(C)n12	-6%	17%	·	1%[59 µM]	2%	·
Cc1ccc2nc(Cl)c(CN(C(=O)c3cnccn3)C3CCCCC3)cc2c1	-22%	9%	-5%	20%[0.0925 µM]	-7%	5%
Cc1ccc(Nc2ccc(C(N)=O)cc2[N+](=O)[O-])cc1C	?	0%	1%	?	-7%	-5%
CCOC(=O)C1CCN(C(=O)C2CCN(C3=NS(=O)(=O)C(c4ccc(C)cc4)=C3CC)CC2)CC1	-23%	53%	·	37%[59 µM]	33%	·
CCOc1ccc(CCn2c(-c3ccco3)nc3ccccc3c2=O)cc1OCC	-23%	6%	56µM*	?	?	·
CCc1ccc(NC(=O)CCc2ccc(C)o2)cc1	-21%	11%	3%	-50%	?	-7%
CCOc1ccc(C2C(C(=O)c3ccco3)=C(O)C(=O)N2CCCn2ccnc2)cc1 (stereo unspecified)	45µM*	22%	5%	?	-2%	-1%
CCCCn1nnc(NC(=S)NC(=O)c2ccc(OCC)c([N+](=O)[O-])c2)n1	-23%	7%	7%	?	-24%	·
CCCCCCCC/C=C\CCCCCCCCCCCC(=O)O	·	·	-14%	·	·	·
O=C(CNC(=O)c1ccc(-c2ccccc2)cc1)OCc1ccc(Br)cc1	32%	64%	16%	-10%	5%	-13%
Brc1cccc(-c2nnc(-c3ccccc3)o2)c1	29%	80%	-24%	17%[59 µM]	28%	28%[11.4 µM]
CCCCn1c(-c2c(Cl)c(C)nn2C)n[nH]c1=S	13µM*	-15%	-9%	8.9µM*	-22%	·
COc1c2ccoc2nc2c(OC)c(O[C@@H]3O[C@H](C)[C@@H](O)[C@@H](O)[C@H]3O)ccc12	·	·	6%	·	·	·
CCc1ccc2[nH]c(=O)c(CN(CCN(C)C)C(=S)NCc3ccco3)cc2c1	-30%	-20%	-15%	·	-36%	-29%
